Bioassay records deposited in PubChem BioAssay by National Center for Advancing Translational Sciences (NCATS).
Hits are enriched below; roughly 2.4% of the tested compounds scored in any of these assays.
D2 antagonist = antagonists of human D2 dopamine receptor | HEK293 TREx D2 cells, calcium flux, dopamine EC80 | 2% of 340,000 active | P14416 | inhibition, % at 10 µM; in the data active = inhibition above about 30%; inactive = below that, where a call was filed; also: 0% is about no effect
Target sequence (P14416 whole entry, looked up): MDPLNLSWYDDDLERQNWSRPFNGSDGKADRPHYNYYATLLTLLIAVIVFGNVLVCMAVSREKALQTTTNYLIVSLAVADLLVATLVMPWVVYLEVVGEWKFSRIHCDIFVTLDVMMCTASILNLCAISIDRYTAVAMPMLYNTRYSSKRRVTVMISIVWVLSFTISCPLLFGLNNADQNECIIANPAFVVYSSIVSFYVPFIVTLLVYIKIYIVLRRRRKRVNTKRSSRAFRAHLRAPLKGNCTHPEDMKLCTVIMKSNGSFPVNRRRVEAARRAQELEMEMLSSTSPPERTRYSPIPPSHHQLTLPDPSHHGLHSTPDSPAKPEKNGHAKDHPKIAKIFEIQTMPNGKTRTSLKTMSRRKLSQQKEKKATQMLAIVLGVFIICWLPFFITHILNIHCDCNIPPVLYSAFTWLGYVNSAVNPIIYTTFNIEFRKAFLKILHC
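Measurement of antagonist activity uses fluorescent calcium dye in inducible HEK293 T-REx D2 cells: 10 s baseline, compound addition with 180 s read, EC80 dopamine addition with a further 180 s read.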
D2 ag-1 = activates the human D2 dopamine receptor. P14416. HEK293 T-REx D2 cells, calcium flux agonist mode. activation, % at 2 µM. 0.53% of 340,000 active. AID 485358;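 active = activation over 3 SD above normal in the single-dose calcium agonist read, cut at about 30% in these data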; also: 0% is about no effect
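Tetracycline-induced HEK293 Trex cells with D2 receptor force-coupled to calcium signaling, plated overnight at 30 C and loaded with no-wash calcium dye. Calcium flux read kinetically for 180 s after compound addition; responses flag agonists.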
D2 PAM-1 = positive allosteric modulators of human D2 dopamine receptor; potentiation, % (test concentration not listed); 0.23% of 360,000 active; P14416; AID 624464; DiscoveRx D2 beta-arrestin cells, luminescence, 90 min; 100% = 57 uM dopamine signal; in the data active = potentiation above about 50%; inconclusive = mostly about 30% to 49%
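PathHunter beta-arrestin assay in DiscoveRx D2 cells. Compounds were added with an EC20 of dopamine (50 nM final) for 90 min at 37 deg C. Luminescence was read 1 h after detection reagent, with 57 uM dopamine as the EC100 control.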
D2 PAM-2 = positive allosteric modulators of human D2 dopamine receptor; P14416; HEK293 T-REx D2, calcium flux, EC20 dopamine potentiation; potentiation, % at 10 µM; 0.34% of 340,000 active;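 active = potentiation over 3 SD above the plate norm, cut at about 30% in these data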; also: 0% is about no effect
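Cells plated with tetracycline inducer and held overnight at 30 C; calcium dye loaded 30–90 min at room temperature; baseline taken, compound added and read 180 s; EC20 dopamine then added and read 180 s.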
D2 ag-2 = agonists of human D2 dopamine receptor (beta-arrestin); AID 624465; 0.084% of 360,000 active; DiscoveRx PathHunter D2 beta-arrestin, luminescence, 90 min; 100% = 57 uM dopamine signal; activation, % (concentration not given with the values); P14416; in the data active = activation above about 40%; inconclusive = between about 15% and that limit
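DiscoveRx PathHunter D2 beta-arrestin cells (2,100/well) attached overnight, then compound-stimulated 90 min at 37 C in HBSS/10 mM HEPES/0.1% Tween-20 buffer; beta-galactosidase complementation read by luminescence after 1 h at ambient temperature. Dopamine 57 uM final (EC100) as control.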
Numbers without * were called inactive.

`Cc1nnc(C)c2c(C)n(-c3ccc4ncccc4c3)c(C)c12` gave D2 antagonist 32*, D2 ag-1 0, D2 PAM-1 -3, D2 PAM-2 1 and D2 ag-2 2.
`Cc1cc(=O)[nH]c(N/N=C/c2ccc(-c3ccc(F)cc3)o2)n1` gave D2 antagonist 48*, D2 ag-1 -1, D2 PAM-1 -6, D2 PAM-2 -9 and D2 ag-2 -4.
COc1ccc(Nc2nc(N)nc(CSc3nnc(N)s3)n2)cc1 was read as D2 antagonist 38*, D2 ag-1 -1, D2 PAM-1 -5, D2 PAM-2 -7 and D2 ag-2 1.
`CCN(CC)S(=O)(=O)c1ccc(OCC(=O)NC(=O)c2ccccc2OC)c([N+](=O)[O-])c1` gave D2 antagonist -4, D2 ag-1 0, D2 PAM-1 55*, D2 PAM-2 -2 and D2 ag-2 6.
For Cc1ccccc1Cn1c(C)c(C(=O)NCCC#N)sc1=O the results were D2 PAM-1 -2 and D2 ag-2 -2.
For Nc1cc(=O)[nH]c(SCC(=O)Nc2cc(Cl)cc(Cl)c2)n1 the results were D2 antagonist 30*, D2 ag-1 -1, D2 PAM-1 -37, D2 PAM-2 -17 and D2 ag-2 -2.
`N#Cc1ccc(NC(=O)Cn2c3[n+](c4ccc(C(F)(F)F)cc42)CCCCC3)cc1` gave D2 antagonist -17, D2 ag-1 0, D2 PAM-1 -18, D2 PAM-2 -12 and D2 ag-2 -4.
`O=C(O)C1CCCCC1C(=O)Nc1ccccn1` (stereo not drawn) gave D2 antagonist 41*, D2 ag-1 1, D2 PAM-1 2, D2 PAM-2 -8 and D2 ag-2 -3.
For CCCCN(C(=O)c1ccc(C#N)cc1)c1c(N)n(CCC)c(=O)[nH]c1=O the results were D2 antagonist 42*, D2 ag-1 -2, D2 PAM-1 -5, D2 PAM-2 -3 and D2 ag-2 -3.
For COc1ccc(/C=C/C(=O)c2ccc(Cl)s2)cc1O the results were D2 antagonist 37*, D2 ag-1 1, D2 PAM-1 2, D2 PAM-2 -3 and D2 ag-2 -5.
Cc1ccc(C)c(C(=O)O/N=C(\N)c2ccc(Br)cc2)c1 was read as D2 antagonist 0, D2 ag-1 -1, D2 PAM-1 57*, D2 PAM-2 12 and D2 ag-2 12.
Screening Nc1c(C(=O)c2ccccc2)sc2nsc(SCCN3CCOCC3)c12 returned D2 antagonist 2, D2 ag-1 32*, D2 PAM-1 2, D2 PAM-2 -4 and D2 ag-2 1.
CC(=O)NC/C(C)=N\Nc1ccc([N+](=O)[O-])cc1 was read as D2 antagonist 3, D2 ag-1 3, D2 PAM-1 -1, D2 PAM-2 1 and D2 ag-2 -1.
O=C(Cc1ccccc1)NCC1COc2ccccc2O1 (stereo not drawn) was read as D2 PAM-1 -17 and D2 ag-2 -1.
For Cc1cccc(NS(=O)(=O)c2ccc(C(=O)NCC(c3ccco3)N(C)C)cc2)c1C (stereo not drawn) the results were D2 antagonist -2, D2 ag-1 0, D2 PAM-1 -26, D2 PAM-2 4 and D2 ag-2 -1.
CCOC(=O)C1=C(C)N(CCCCCC(=O)O)C(=O)NC1c1ccc([N+](=O)[O-])cc1 (stereo not drawn) was read as D2 antagonist 8, D2 ag-1 31*, D2 PAM-1 -10, D2 PAM-2 -18 and D2 ag-2 -5.
CCCCCCc1cc2cc(S(=O)(=O)c3ccc(F)cc3)c(=O)oc2cc1O was read as D2 antagonist 16, D2 ag-1 23, D2 PAM-1 11, D2 PAM-2 11 and D2 ag-2 3.
Screening COc1ccccc1NC(=O)Nc1nc(C(N)C2CCCCC2)cs1 (stereo not drawn) returned D2 PAM-1 -20 and D2 ag-2 2.
`Cc1nc2ccc(NC(=O)c3ccc4ccccc4n3)cc2s1` gave D2 antagonist -4, D2 ag-1 -2, D2 PAM-1 -3, D2 PAM-2 31* and D2 ag-2 -2.
Screening CC(C)[C@H](CO)Nc1nc(Nc2ccc(Cl)c(C(=O)O)c2)c2ncn(C(C)C)c2n1 returned D2 antagonist 39*, D2 ag-1 0, D2 PAM-1 -5, D2 PAM-2 -4 and D2 ag-2 -2.
Screening Oc1ccc(CN2CCCCC2)c2cccnc12 returned D2 antagonist 3, D2 ag-1 1, D2 PAM-1 -2, D2 PAM-2 -5 and D2 ag-2 0.
CCN(CC)c1ccc2c(C)c(Cl)c(=O)oc2c1 was read as D2 antagonist -6, D2 ag-1 0, D2 PAM-1 -3, D2 PAM-2 8 and D2 ag-2 7.
`O=C(CCCCCN1C(=O)CCC1=O)Nc1ncn[nH]1` gave D2 antagonist 45*, D2 ag-1 2, D2 PAM-1 0 and D2 ag-2 0.
For Cc1cc(C[n+]2cc(Br)ccc2N)c2ncccc2c1 the results were D2 antagonist 32*, D2 ag-1 0, D2 PAM-1 -16, D2 PAM-2 3 and D2 ag-2 -2.
For O=C(/C=C/c1ccc(OC(F)F)cc1)OCC(=O)N1CCC(c2ccccc2)=N1 the results were D2 antagonist 39*, D2 ag-1 3, D2 PAM-1 3, D2 PAM-2 -4 and D2 ag-2 -1.
Screening O=C(c1[nH]c(C(F)(F)F)nc1-c1ccccc1)N1CCN(c2cccc(C(F)(F)F)n2)CC1 returned D2 PAM-1 -9 and D2 ag-2 2.
`Cc1cccc(N2CCN(C(=O)Cn3c(=O)c4cccn4c4ccc(F)cc43)CC2)c1C` gave D2 ag-1 -1 and D2 PAM-2 -13.
`CC(C)N1CCN(S(=O)(=O)c2ccccc2)CC1` gave D2 antagonist 1, D2 ag-1 2, D2 PAM-1 2, D2 PAM-2 1 and D2 ag-2 -1.
`CCOC(=O)c1cc2sccc2n1CC(=O)N1CCc2ccccc21` gave D2 antagonist 0, D2 ag-1 0, D2 PAM-1 -6, D2 PAM-2 34* and D2 ag-2 -1.
`Cc1ccc(C(=O)Nc2cccc(C(F)(F)F)c2)cc1Nc1cncnc1` gave D2 antagonist 33*, D2 ag-1 -1, D2 PAM-1 -1, D2 PAM-2 -23 and D2 ag-2 3.
Screening N#Cc1cnn(-c2ccccc2)c1NC(=O)c1ccccc1F returned D2 antagonist 14, D2 ag-1 0, D2 PAM-1 -2, D2 PAM-2 80* and D2 ag-2 7.
